Consider ten molecules from PubChem BioAssay (NCATS).

A number with no mark means an inactive call. Records with an inconclusive call do not appear. The source made the active and inactive calls. Unless noted, calls come from the whole dose curve; as a rule, active = well fitted curve in either direction with a large enough effect (not every such curve was filed as active); inconclusive = small, poorly fitted or top-dose-only effect, or another doubt; inactive = flat fitted curve, though single readings scatter.

For experiment [1], the target named is Lysosomal acid glucosylceramidase (Homo sapiens) (UniProt P04062). The experiment can be described thus: Glucocerebrosidase-p2 (AID 348; in the data active = potency below about 10 µM; note: potency is the fitted concentration of half-maximal effect). The note with it: purified GBA, blue fluorogenic substrate, 40 min. The gist of the method: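 Compounds titrated from 0.6 nM upwards against 0.2 nM enzyme in pH 5.9 citric acid/KH2PO4, taurocholate, tween-20; blue fluorogenic substrate 80 uM, 40 min room temperature, stopped and read Ex 365/Em 440 for AC50.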
Lysosomal acid glucosylceramidase (Homo sapiens), sequence (P04062 whole entry, looked up): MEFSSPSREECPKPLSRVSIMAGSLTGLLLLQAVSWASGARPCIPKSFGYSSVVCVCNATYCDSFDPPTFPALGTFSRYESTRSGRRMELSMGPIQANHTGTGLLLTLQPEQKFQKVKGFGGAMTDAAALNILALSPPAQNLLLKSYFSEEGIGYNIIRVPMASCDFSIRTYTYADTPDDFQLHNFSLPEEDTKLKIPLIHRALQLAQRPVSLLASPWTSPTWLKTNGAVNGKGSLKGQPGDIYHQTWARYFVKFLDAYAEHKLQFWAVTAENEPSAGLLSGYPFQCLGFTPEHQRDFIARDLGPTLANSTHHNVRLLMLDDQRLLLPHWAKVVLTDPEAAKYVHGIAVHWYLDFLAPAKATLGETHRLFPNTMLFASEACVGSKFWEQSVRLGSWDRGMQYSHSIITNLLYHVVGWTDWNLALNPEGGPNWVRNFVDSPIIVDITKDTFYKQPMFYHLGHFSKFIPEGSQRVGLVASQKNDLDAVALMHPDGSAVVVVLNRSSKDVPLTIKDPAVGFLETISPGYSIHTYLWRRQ

A short description of experiment [2]: AP1 Signaling Pathway (AID 357).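 Note: ME-180 reporter cells stimulated with EGF at its EC50 level; % is set by controls: 0 for no effect and ±100 for the full control effect.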 The note with it: ME-180 AP-1-bla reporter, EGF-induced, beta-lactamase ratio, 5 h; at 7.69 µM (top of the series) unless noted. The gist of the method:
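AP-1-bla ME-180 cells, Opti-MEM + 0.5% dialyzed FBS, plated overnight 37 °C. Cpd titration + EC50 EGF, 5 h 37 °C. CCF4 2.5 h RT; ex 405, em 460/530 ratio → %activity, AC50.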

The target in experiment [3] is Cytochrome P450 1A2 (Homo sapiens) (UniProt P05177). Put plainly: p450-cyp1a2 (AID 410; calls by dose curve; note: potency is the fitted concentration of half-maximal effect;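 for activity change, negative = inhibition: -100% = full effect of reference inhibitor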). The note with it: recombinant CYP1A2, luciferin-ME demethylation, luminescence; series mostly up to 11.4 µM. In short, it runs like this:
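Inhibition was calculated relative to 57 uM furafylline (full inhibition). The reaction used human CYP1A2 at 20nM with Luciferin-ME at its Km, 100uM, driven by an NADPH-regenerating system for 60 min at room temperature.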

Experiment [4] is described as follows: NFAT Signaling Pathway (AID 444).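 Note: carbachol stimulus at about its EC50 of 1 µM final; % is set by controls: 0 for no effect and ±100 for the full control effect.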 Conditions: Jurkat NFAT-bla M1, carbachol, beta-lactamase ratio, 5 h; at 7.69 µM (top of the series) unless noted. The gist of the method: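 Read-out: CCF4 FRET ratio (460 nm/530 nm) after 1 h RT dye loading, used for %activity and AC50 from titration series. Cells: Jurkat NFAT-β-lactamase/M1 line, treated with compound plus 1 uM carbachol for 5 h, 37 °C.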

A short description of experiment [5]: Stat Signaling Pathway (AID 446).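 Note: ME-180 cervical cancer cells given 40 pM IL-6 alongside compound; SIE-controlled beta-lactamase reporter measured as 460/530 nm FRET emission ratio; % is set by controls: 0 for no effect and ±100 for the full control effect.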 Conditions: ME-180 SIE beta-lactamase reporter, IL-6 stimulated, 5 h; at 7.69 µM (top of the series) unless noted. The gist of the method: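 ME-180 SIE-bla cells; overnight plating; cpd + IL-6 40 pM, 5 h, 37 C; LiveBLAzer 2.5 h RT; 460/530 nm emission ratio. Normalized to 300 pM IL-6 and 125 nM JAK inhibitor controls.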
Experiment [6] addresses Glucocorticoid receptor (Homo sapiens) (UniProt P04150). The experiment can be described thus: GR-GFP Redistribution (AID 450;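 active = compounds whose dose series gives a full or clear partial fitted curve of increased nuclear translocation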; note: potency is the fitted concentration of half-maximal effect). The note with it: U2OS GR-GFP nuclear translocation, laser cytometry, 2 h.
Experiment [7] has the same target. The experiment can be described thus: GR-EFC Redistribution (AID 451; calls by dose curve; note: potency is the fitted concentration of half-maximal effect). The note with it: CHO-K1 GR-EFC translocation, beta-gal luminescence, 2 h. In short, it runs like this: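 Translocation of GR-ED fusion to nuclear EA restores b-gal, read by luminescence after 1 h room-temperature detection. Engineered CHO-K1 biosensor cells, 1,000/well, exposed 2 h at 37 C to titrations up to 46 uM final.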

The target in experiment [8] is Mitogen-activated protein kinase 10 (Mus musculus) (UniProt Q61831). The experiment can be described thus: JNK3 AlphaScreen Assay (AID 530).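 Note: kinase came from lysate of stimulated human HepG2 cells; signal reports phosphorylation of biotinylated GST-cJun 1-79 at Ser73 with 10 µM ATP; % is set by controls: 0 for no effect and ±100 for the full control effect.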 The note with it: JNK3 lysate, c-Jun phosphorylation; series mostly up to 11.4 µM. The gist of the method: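 Room-temperature AlphaScreen kinase assay; pre-activated HepG2 lysate as JNK3 source, biotin-GST-cJun(1-79) substrate, 10 uM ATP, compound 15 min preincubation.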

For experiment [9], the target named is 3',5'-cyclic-AMP phosphodiesterase 4B (Homo sapiens) (UniProt Q07343). Put plainly: qHTS Assay for Inhibitors of PDE-IV (AID 607; active = well fitted activation curve with a large enough effect in the main read-out, with a control signal flat, not every such curve was filed as active; note: % of control where 0% means no effect). Conditions: HEK293 ACTOne CNG channel cells, membrane potential fluorescence; series mostly up to 22.9 µM. In short, it runs like this: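 ACTOne HEK293 cells carry a modified cAMP-gated CNG channel and express endogenous PDE4; plated 1000 cells/well, compounds up to 22.9 uM final. Membrane-potential dye fluorescence (ex 535/em 590) was read; parental cells received 10 uM forskolin + 100 uM RO 20-1724.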
3',5'-cyclic-AMP phosphodiesterase 4B (Homo sapiens), sequence (Q07343 whole entry, looked up): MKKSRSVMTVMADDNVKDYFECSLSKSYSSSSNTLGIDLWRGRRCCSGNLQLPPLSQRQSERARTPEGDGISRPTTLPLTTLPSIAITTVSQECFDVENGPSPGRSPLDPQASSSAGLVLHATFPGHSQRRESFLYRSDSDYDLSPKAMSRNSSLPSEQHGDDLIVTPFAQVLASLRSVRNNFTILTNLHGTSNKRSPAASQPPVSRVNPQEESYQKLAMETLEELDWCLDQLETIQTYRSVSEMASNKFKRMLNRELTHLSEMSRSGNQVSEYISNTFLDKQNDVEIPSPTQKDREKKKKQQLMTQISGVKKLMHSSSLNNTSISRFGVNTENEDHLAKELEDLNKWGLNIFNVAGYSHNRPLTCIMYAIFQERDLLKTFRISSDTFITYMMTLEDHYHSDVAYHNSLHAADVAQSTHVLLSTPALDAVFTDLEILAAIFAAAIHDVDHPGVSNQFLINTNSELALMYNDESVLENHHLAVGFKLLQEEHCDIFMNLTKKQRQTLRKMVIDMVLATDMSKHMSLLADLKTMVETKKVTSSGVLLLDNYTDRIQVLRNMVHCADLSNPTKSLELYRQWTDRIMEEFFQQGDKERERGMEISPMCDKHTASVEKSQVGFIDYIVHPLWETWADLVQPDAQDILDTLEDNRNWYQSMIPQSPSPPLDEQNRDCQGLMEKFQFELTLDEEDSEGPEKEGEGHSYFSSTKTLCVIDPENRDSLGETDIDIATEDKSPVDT
In general terms: qHTS replaces the single test concentration by a dilution series.

Glucocorticoid receptor (Homo sapiens), sequence (P04150 whole entry, looked up, the tested form may be a part): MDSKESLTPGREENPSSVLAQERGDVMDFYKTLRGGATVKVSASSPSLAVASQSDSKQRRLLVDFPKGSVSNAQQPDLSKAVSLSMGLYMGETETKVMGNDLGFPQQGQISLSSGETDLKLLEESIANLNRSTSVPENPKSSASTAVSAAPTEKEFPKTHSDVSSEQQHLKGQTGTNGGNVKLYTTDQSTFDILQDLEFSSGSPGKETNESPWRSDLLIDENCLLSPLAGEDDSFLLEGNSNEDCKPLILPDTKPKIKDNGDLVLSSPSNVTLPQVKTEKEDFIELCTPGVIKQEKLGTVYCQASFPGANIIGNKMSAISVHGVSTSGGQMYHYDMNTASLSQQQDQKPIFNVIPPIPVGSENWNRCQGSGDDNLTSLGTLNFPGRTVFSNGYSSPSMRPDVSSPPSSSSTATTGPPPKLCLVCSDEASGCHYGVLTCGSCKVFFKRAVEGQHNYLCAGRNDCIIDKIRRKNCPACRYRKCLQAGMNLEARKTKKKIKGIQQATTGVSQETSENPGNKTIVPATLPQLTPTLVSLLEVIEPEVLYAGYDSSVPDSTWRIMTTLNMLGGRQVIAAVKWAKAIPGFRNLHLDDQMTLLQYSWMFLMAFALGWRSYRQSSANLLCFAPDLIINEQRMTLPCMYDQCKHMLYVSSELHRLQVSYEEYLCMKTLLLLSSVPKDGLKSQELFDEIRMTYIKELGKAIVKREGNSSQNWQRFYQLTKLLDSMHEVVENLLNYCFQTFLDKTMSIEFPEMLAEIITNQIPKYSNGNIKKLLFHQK
Cytochrome P450 1A2 (Homo sapiens), sequence (P05177 whole entry, looked up): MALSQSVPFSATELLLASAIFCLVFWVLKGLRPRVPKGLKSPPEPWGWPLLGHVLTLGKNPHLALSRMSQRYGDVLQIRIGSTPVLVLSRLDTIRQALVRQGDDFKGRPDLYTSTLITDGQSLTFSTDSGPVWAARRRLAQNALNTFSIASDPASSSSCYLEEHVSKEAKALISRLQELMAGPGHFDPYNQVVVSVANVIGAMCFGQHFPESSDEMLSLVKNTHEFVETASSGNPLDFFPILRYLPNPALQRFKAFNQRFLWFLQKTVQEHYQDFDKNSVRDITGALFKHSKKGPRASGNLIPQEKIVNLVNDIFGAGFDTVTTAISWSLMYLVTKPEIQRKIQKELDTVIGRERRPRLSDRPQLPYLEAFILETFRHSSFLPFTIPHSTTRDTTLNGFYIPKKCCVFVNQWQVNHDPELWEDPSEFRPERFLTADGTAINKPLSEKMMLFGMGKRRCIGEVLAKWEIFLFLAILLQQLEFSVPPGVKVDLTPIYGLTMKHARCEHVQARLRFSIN

`C/C(=N/NS(=O)(=O)c1ccc(C)cc1)P(=O)(O)O`: the Potency was above 11.4 µM in [1], above 46 µM in [6] and above 9.22 µM in experiment [7]. Besides, the activity change, negative = inhibition is 1.2% in [2] and 7.41% in [4]. Further, the Potency entry in experiment [3], in experiment [8] and in [9] was “inactive” throughout. Further, the activity, negative = inhibition in [5] is 6.08%.

On to `C/C(=N\O)c1cccc[n+]1Cc1ccccc1`, for which the results for the Potency in experiment [1], in [6] and in experiment [7] were above 11.4 µM, above 46 µM and above 9.22 µM, respectively. For the same molecule, the values for the activity change, negative = inhibition in [2] and in [4] were -1.8% and -12.3%, respectively. The Potency result in experiment [3], in experiment [8] and in experiment [9] was “inactive” in each case. Besides, the activity, negative = inhibition in [5] was 11.4%.

Regarding `CC(CCN)(CCN)[N+](=O)[O-]`, the Potency in experiment [1] was above 11.4 µM; in experiment [6], above 46 µM; in [7], above 9.22 µM. The activity change, negative = inhibition in experiment [2] was 10.4%; in experiment [4] it was 9.23%. Moreover, the Potency result in [3], in experiment [8] and in experiment [9] was “inactive” throughout. Also, the activity, negative = inhibition in experiment [5] was 5.23%.

On to `Cc1ccc(S(=O)(=O)NC(=O)Nc2ncn[nH]2)cc1`, for which the Potency in experiment [1] was above 11.4 µM; in experiment [6], above 46 µM; in [7], above 9.22 µM. Moreover, the activity change, negative = inhibition in [2] was 3.19%; in experiment [3], -21.5% [at 2.29 µM]; in [4], 13%. In addition, the activity, negative = inhibition in [5] is 0.243%. For the same molecule, the Potency result in [8] and in experiment [9] was “inactive” in each case.

Take `O=S(=O)(c1ccc(Br)cc1)N1CCN(S(=O)(=O)c2ccc(Br)cc2)CC1`: the Potency in [1] is above 11.4 µM; in experiment [6], above 46 µM; in experiment [7] it was above 9.22 µM. Further, the activity change, negative = inhibition was 14.8% in [2] and -0.352% in experiment [4]. Besides, the Potency result in [3], in experiment [8] and in [9] was “inactive” in each case. Further, the activity, negative = inhibition in experiment [5] was 5.43%.

On to `CN(C)Cc1cc(Cl)c(O)c(CN(C)C)c1`, for which the Potency in [1] was above 11.4 µM; in experiment [6], above 46 µM; in experiment [7], above 9.22 µM. The activity change, negative = inhibition in experiment [2] is 0.0803%; in experiment [4], 15.1%. For the same molecule, the Potency result in experiment [3], in experiment [8] and in experiment [9] was “inactive” each time. Also, the activity, negative = inhibition in [5] is -1.91%.

Take `CCOC(=O)Nc1nc(-c2ccccc2)c(C)s1`: the Potency in [1] is above 11.4 µM; in [3], 0.2 µM (active); in [6] it was above 46 µM; in [7], above 9.22 µM. In addition, the activity change, negative = inhibition was -8.11% in experiment [2] and -9.95% in [4]. The activity, negative = inhibition in [5] is 1.24%. Also, the Potency result in [8] and in [9] was “inactive” throughout.

Take `N[C@@H](Cc1nn[nH]n1)C(=O)O`: the results for the Potency in experiment [1], in experiment [6] and in [7] were above 11.4 µM, above 46 µM and above 9.22 µM, respectively. Moreover, the activity change, negative = inhibition in experiment [2] was -0.568%; in experiment [4] it was -5.25%. For the same molecule, the Potency entry in [3], in experiment [8] and in experiment [9] was “inactive” throughout. Besides, the activity, negative = inhibition in experiment [5] was 10.9%.

`C#CCSc1n[nH]c(-c2ccco2)n1`: the Potency is above 11.4 µM in experiment [1], 2 µM (active) in [3], above 46 µM in experiment [6] and above 9.22 µM in [7]. Besides, the activity change, negative = inhibition in experiment [2] was -2.21%; in experiment [4], 15.4%. Further, the activity, negative = inhibition in experiment [5] was -3.07%. Moreover, the Potency result in experiment [8] and in [9] was “inactive” each time.

Take `NS(=O)(=O)c1ccc(NCc2cnc3ccccc3n2)cc1`: the Potency is above 11.4 µM in experiment [1], above 46 µM in [6] and above 9.22 µM in [7]. The activity change, negative = inhibition in experiment [2] was 5.55%; in [3] it was -18.2% [at 2.29 µM]; in experiment [4] it was 6.06%. The activity, negative = inhibition in experiment [5] was 3.16%. Moreover, the Potency entry in [8] and in [9] was “inactive” in each case.
